Test results: PubChem BioAssay AID504604 (National Center for Advancing Translational Sciences (NCATS), 2011)
The source made the active and inactive calls. The call rests on the fitted dose curve; in most records, active means well fitted inhibition curve with a large enough effect; inconclusive means small, poorly fitted or top-dose-only effect; inactive means flat fitted curve, though single readings scatter.

Test: Quantitative high throughput screen to test activity of anti-malarial compounds in the Dd2 strain of Plasmodium Falciparum
Settings: P. falciparum Dd2 in RBCs, SYBR Green growth, 72 h
Source text: NIH Molecular Libraries Probe Production Network [MLPCN] NIH Chemical Genomics Center [NCGC] MLPCN Grant: R21 NS059500 Assay Provider: David Fidock and Eric Ekland, Columbia University The goal of this screen is to measure the ability of a set of anti-malarial compounds to inhibit the Dd2 strain of P. falciparum. These compounds have been screened in a delayed death phenotype assay and have been identified as inhibitors of the delated death phenotype, by inhibiting the development of the apicoplast in the malarial parasite Plasmodium falciparum (described below) The biochemical processes that make this organelle essential for erythrocytic stage parasites are not well understood. However, antibiotics, such as azithromycin and tetracycline, which target the apicoplast translational machinery, have a potent antimalarial effect. […] We have developed a cell-based assay that measures parasite growth based on the expression of an integrated copy of a firefly luciferase reporter. To detect small molecules that cause this 'delayed death' phenotype, erythrocytes infected with the luciferase-expressing parasites were incubated with compounds for either one or two generations, corresponding to 48 and 96 hours, respectively. […] Growth inhibition is detected by a decrease in luciferase activity […]

Question: For `C[C@@H]1CN([C@@H](C)CO)C(=O)c2cc(NC(=O)Nc3ccccc3)ccc2O[C@@H](C)CCCCO[C@H]1CN(C)C(=O)Oc1ccccc1`, which Potency is on record?
Answer: 8.96 µM (active)

Question: For `COc1ccc(COC[C@H](C)N2C[C@@H](C)[C@H](CN(C)S(=O)(=O)c3ccc(F)cc3)OCCCC[C@H](C)Oc3ccc(NC(=O)Nc4ccccc4)cc3C2=O)cc1`, which Potency is on record?
Answer: 0.0142 µM (active)
